Molecules are shown by their SMILES. Out of some 39,000 compounds screened, about 1,500 (3.8%) were called active. The sample holds actives, similar compounds and a random draw of the others, so the mix is not that of the screen.

The experiment concerns HSkMC (human skeletal muscle cells). Kind of experiment: cytotoxicity call (relative viability < 0.9). The conditions noted are these: 10 µM.
As for `C[C@H](CO)N1C[C@H](C)[C@@H](CN(C)C(=O)NC2CCCCC2)Oc2ccc(NC(=O)CCN3CCOCC3)cc2C1=O`, the cytotoxicity call is “inactive”.

On to `Cc1noc(C)c1NC(=O)Nc1cccc2c1O[C@@H](CN(C)C(=O)Nc1ccc(C(F)(F)F)cc1)[C@H](C)CN([C@H](C)CO)C2=O`, for which the cytotoxicity call is “inactive”.

For the compound `COc1ccc(NC(=O)N2CCCCN3[C@H](COCCN(C)C)[C@H](c4ccc(C#Cc5ccccc5)cc4)[C@@H]3C2)cc1`, the cytotoxicity call was “active”.

Turning to `COC(=O)[C@@]12CCC(C)(C)C[C@@H]1[C@@H]1C(=O)C=C3[C@]4(C)C=C(C#N)C(=O)C(C)(C)[C@H]4CC[C@]3(C)[C@@]1(C)CC2`, the cytotoxicity call is “active”.

As for `C=CCN1C(=O)[C@@]2(O[C@@H](CCO)[C@H]([Si](C)(C)F)[C@H]2C)c2cc(N3C(=O)c4cccc5cccc3c45)ccc21`, the cytotoxicity call is “inactive”.

Turning to `C[C@@H]1CCCCO[C@@H](CN(C)Cc2ccc(Cl)c(Cl)c2)[C@H](C)CN([C@@H](C)CO)C(=O)c2cc(N(C)C)ccc2O1`, the cytotoxicity call is “inactive”.

As to `COCCOC(=O)N1C(=O)[C@@]2(c3cc(C#Cc4ccc(OC)cc4)ccc31)[C@H](C(=O)N1CCc3cc(OC)c(OC)cc3C1)[C@H]1C(=O)O[C@H](c3ccccc3)[C@H](c3ccccc3)N1[C@@H]2c1ccc(OCCO)cc1`, the cytotoxicity call was “inactive”.

As for `C[C@@H]1CCCCO[C@H](CN(C)C(=O)C2CCCCC2)[C@H](C)CN([C@@H](C)CO)C(=O)c2cc(NS(=O)(=O)c3ccc(Cl)cc3)ccc2O1`, the cytotoxicity call is “active”.

For `Cc1noc(C)c1NC(=O)N(C)C[C@@H]1OCCCC[C@@H](C)Oc2ccc(NC(=O)Cc3ccccc3)cc2C(=O)N([C@H](C)CO)C[C@H]1C`, the cytotoxicity call is “inactive”.

With `C[C@H]1CN([C@@H](C)CO)C(=O)Cc2cc(NS(=O)(=O)c3ccc(Cl)cc3)ccc2O[C@H]1CN(C)C(=O)Nc1ccc(C(F)(F)F)cc1`, the cytotoxicity call is “inactive”.

On to `C[C@H](CO)N1C[C@H](C)[C@@H](CN(C)C(=O)Nc2ccc3c(c2)OCO3)Oc2ccc(NS(C)(=O)=O)cc2CC1=O`, for which the cytotoxicity call was “inactive”.

In the case of `C[C@H]1CN([C@@H](C)CO)C(=O)Cc2cc(NC(=O)Nc3ccc(C(F)(F)F)cc3)ccc2O[C@@H]1CN(C)Cc1ccc(Cl)c(Cl)c1`, the cytotoxicity call is “inactive”.

As to `CCCc1cc(-c2nc(-c3ccc(C)cc3)cs2)ccn1`, the cytotoxicity call is “inactive”.

`CN1C(=O)c2cc(NC(=O)c3ccc(C(F)(F)F)cc3)ccc2OC[C@@H]2O[C@@H](CC(=O)NC3Cc4ccccc4C3)CC[C@@H]21`: the cytotoxicity call is “inactive”.

In the case of `C[C@H](CO)N1C[C@H](C)[C@@H](CN(C)C(=O)Nc2cccc3ccccc23)Oc2ccc(NC(=O)Cc3cn(C)c4ccccc34)cc2C1=O`, the cytotoxicity call is “inactive”.

In the case of `COc1ccc(CN(C)C[C@H]2Oc3c(NC(=O)c4ccc(-c5nccs5)cc4)cccc3C(=O)N([C@H](C)CO)C[C@H]2C)cc1`, the cytotoxicity call is “inactive”.

As for `COc1ccc(S(=O)(=O)N(C)C[C@H]2Oc3ccc(NC(=O)CCCN(C)C)cc3CC(=O)N([C@H](C)CO)C[C@@H]2C)cc1`, the cytotoxicity call was “inactive”.

Take `Cc1noc(C)c1NC(=O)Nc1ccc2c(c1)CC(=O)N([C@H](C)CO)C[C@H](C)[C@H](CN(C)C(=O)NC(C)C)O2`: the cytotoxicity call was “inactive”.

Take `COc1ccc(NC(=O)Nc2cccc3c2O[C@@H](CN(C)Cc2ccc(C(F)(F)F)cc2)[C@H](C)CN([C@@H](C)CO)C3=O)cc1`: the cytotoxicity call was “inactive”.

With `COc1ccc(S(=O)(=O)Nc2ccc3c(c2)C(=O)N([C@H](C)CO)C[C@H](C)[C@@H](CN(C)Cc2ccc(-c4ccccc4)cc2)O3)cc1`, the cytotoxicity call is “inactive”.

`COc1ccc(NC(=O)Nc2ccc3c(c2)C(=O)N([C@H](C)CO)C[C@H](C)[C@H](CN(C)Cc2ccc(C(F)(F)F)cc2)O3)cc1`: the cytotoxicity call is “inactive”.

For `Cc1cc(C)nc(SCC(=O)NN)n1`, the cytotoxicity call was “inactive”.

`COc1ccc(NC(=O)N(C)C[C@@H]2OCCCC[C@H](C)Oc3ccc(NC(=O)CCC(F)(F)F)cc3C(=O)N([C@@H](C)CO)C[C@@H]2C)cc1`: the cytotoxicity call is “inactive”.

On to `C[C@H](O)C#Cc1cnc2c(c1)C(=O)N([C@@H](C)CO)C[C@@H](C)[C@@H](CN(C)C(=O)Nc1ccc(C(F)(F)F)cc1)O2`, for which the cytotoxicity call was “inactive”.

As to `C[C@@H]1CN([C@@H](C)CO)C(=O)c2c(c3ccccc3n2C)-c2ccccc2CO[C@H]1CN(C)C(=O)c1cc(Cl)cc(Cl)c1`, the cytotoxicity call was “inactive”.

Take `C[C@@H]1CN([C@H](C)CO)C(=O)c2cccc(NC(=O)c3nc4ccccc4s3)c2O[C@@H]1CN(C)Cc1ccc(C(F)(F)F)cc1`: the cytotoxicity call is “inactive”.

On to `C[C@H](CO)N1C[C@H](C)[C@@H](CN(C)C(=O)c2ccc3c(c2)OCO3)Oc2cc(-c3cncnc3)ccc2S1(=O)=O`, for which the cytotoxicity call is “inactive”.

`NC(=O)c1ccc([N+](=O)[O-])cc1Cl`: the cytotoxicity call is “inactive”.

Regarding `C[C@@H]1CN([C@H](C)CO)C(=O)Cc2cc(NC(=O)Nc3ccc(C(F)(F)F)cc3)ccc2O[C@H]1CN(C)C(=O)Nc1ccc(F)cc1`, the cytotoxicity call is “inactive”.

As for `C[C@H]1CN([C@@H](C)CO)C(=O)c2c(c3ccccc3n2C)-c2ccccc2CO[C@@H]1CN(C)Cc1cccc2c1OCCCO2`, the cytotoxicity call was “inactive”.

In the case of `C[C@@H]1CCCCO[C@H](CN(C)Cc2ccc(C(F)(F)F)cc2)[C@@H](C)CN([C@@H](C)CO)C(=O)c2cc(NS(=O)(=O)c3ccc(F)cc3)ccc2O1`, the cytotoxicity call is “inactive”.

Consider `COc1ccccc1C(=O)Nc1ccc2c(c1)C(=O)N(C)[C@@H]1CC[C@H](CC(=O)NCc3ccc(Cl)c(Cl)c3)O[C@@H]1CO2`, for which the cytotoxicity call is “inactive”.

As for `C[C@H](CO)N1C[C@H](C)[C@H](CN(C)C(=O)Nc2ccc3c(c2)OCO3)OCCCC[C@H](C)Oc2ccc(NS(=O)(=O)c3ccccc3)cc2C1=O`, the cytotoxicity call was “inactive”.

For the compound `C[C@@H]1CN([C@H](C)CO)C(=O)c2cc(NC(=O)CCN3CCOCC3)ccc2O[C@@H]1CN(C)CC1CC1`, the cytotoxicity call was “inactive”.

For `C[C@H](CO)N1C[C@H](C)[C@H](CN(C)Cc2ccc(Cl)c(Cl)c2)Oc2ccc(NC(=O)Nc3ccc(F)cc3)cc2C1=O`, the cytotoxicity call was “active”.

As for `C[C@H](CO)N1C[C@H](C)[C@H](CN(C)Cc2ccc(-c3ccccc3)cc2)Oc2ccc(NC(=O)Nc3ccc(C(F)(F)F)cc3)cc2CC1=O`, the cytotoxicity call was “active”.

Turning to `C[C@H]1CN([C@@H](C)CO)C(=O)Cc2cc(NS(=O)(=O)c3ccccc3)ccc2O[C@H]1CN(C)Cc1ccc(Cl)c(Cl)c1`, the cytotoxicity call was “inactive”.

Consider `O=C(Nc1ccc(C(F)(F)F)cc1)Nc1cccc(Cl)c1`, for which the cytotoxicity call is “active”.

As to `COc1ccc(NC(=O)N(C)C[C@H]2OCCCC[C@H](C)Oc3ccc(NS(=O)(=O)c4ccc(C)cc4)cc3C(=O)N([C@@H](C)CO)C[C@H]2C)cc1`, the cytotoxicity call is “inactive”.

Turning to `C[C@@H]1CN([C@@H](C)CO)C(=O)c2cc(NC(=O)Cc3cn(C)c4ccccc34)ccc2O[C@@H]1CN(C)Cc1ccc(Cl)c(Cl)c1`, the cytotoxicity call is “active”.

As for `C[C@H](CO)N1C[C@H](C)[C@H](CN(C)Cc2ccc(C(F)(F)F)cc2)Oc2ccc(NS(=O)(=O)c3ccc(Cl)cc3)cc2C1=O`, the cytotoxicity call was “active”.

Take `O=C1CN(S(=O)(=O)Cc2ccccc2)C[C@@H]2[C@@H](c3ccc(C#Cc4ccc(F)cc4)cc3)[C@H](CO)N12`: the cytotoxicity call is “inactive”.

(Values after the antibiotic and cytotoxicity screens of Wong et al. (2023).)
